Most compounds without a hit are left out; they make up all but 0.51% or so of the library.
FMDV antiviral: FMDV antiviral activity by firefly signal; 0.23% of 120,000 active; FMDV antiviral cell assay, firefly luciferase signal; Potency, µM (doses to about 57.5 µM), inactives show top-dose activity change, negative = inhibition, actives largely listed as inhibitors; also: nearly all actives have a fitted effect of over 60% in size
FMDV Renilla: shows antiviral activity in FMDV Renilla assay; 0.32% of 120,000 active; FMDV replicon cells, Renilla luciferase signal; Potency, µM (highest dose often 57.5 µM), for the others: at the top dose activity change, negative = inhibition, most hits filed as inhibitors; also: nearly all actives have a fitted effect of over 55% in size
Active calls of the source: *; ? = inconclusive; [ ] = remark or other dose. Calls follow the shape of the full dose curve. % is scaled to controls: 0 for no effect and ±100 for the full control effect; potency is read from the fitted curve at half-maximal effect.

SMILES	FMDV antiviral	FMDV Renilla
Clc1ccc(-c2csc3ncnc(Sc4nnc(C5CC5)o4)c23)cc1	25µM*	20µM*
Cc1cccc(NC(=O)c2nc(S(C)(=O)=O)ncc2Cl)c1	?	35µM*
COc1ccc(CNCCc2ccc(F)cc2)cc1	0%	4%[1.06 µM]
Cc1ccccc1OCC(O)Cn1c(=N)n(CCN2CCCCC2)c2ccccc21 (configuration not stated)	-7%	-4%
CCCCCCCCS(=O)(=O)CCCCC(=O)O	20%	13%
COc1ccc(OCC(=O)N2CCC(c3nc4ccccc4s3)CC2)cc1	28µM*	25µM*
COc1nc(C(=O)NCC(C)N(C)C)cc2ccccc12 (configuration not stated)	-14%	-15%
COc1ccc(CCNC(=O)C(C)n2nc(C)c3c(C)n(-c4ccccc4)nc3c2=O)cc1OC (configuration not stated)	23%	9%
O=C(Nc1nc(-c2ccncc2)cs1)c1ccc(S(=O)(=O)N2CCCCC2)cc1	5%	-11%
Nc1nccnc1C(=O)NCc1ccc(Oc2cccc(F)c2)nc1	?	8.9µM*
COc1ccc(NS(=O)(=O)c2ccc(-c3cnc(C4CC4)o3)cc2)cc1OC	8.9µM*	-13%
Cc1cc(C)c(NC(=O)Cn2nnc(C(=O)NCc3cccs3)c2N)c(C)c1	35µM*	-3%
CC(C)CCNc1nc2c(c(=O)n(C)c(=O)n2C)n1Cc1ccc(Cl)cc1	-1%	-9%
Oc1ccc2ccccc2c1CN(Cc1ccccc1)Cc1ccccc1	21%	1%
Cc1ccccc1OCC(=O)Nc1ccc2nc(SCCOc3ccccc3)sc2c1	-11%	-1%
CCOc1ccc(-c2nc(C#N)c(NCc3ccccc3Cl)o2)cc1	-5%	2%
COc1ccc(C(=O)/C(C#N)=C\c2ccc(OC(F)F)c(OC)c2)cc1	15%	18%
O=C(COc1ccccc1)Nc1ccc(S(=O)(=O)N(Cc2ccccc2)c2ccccc2)cc1	-10%	-5%
Cc1cc(C)cc(NC(=O)Cn2c(=O)oc3cc(S(=O)(=O)N4CCCC4)ccc32)c1	0%	-1%
Fc1ccc(COc2cccc(CNCC3CCNCC3)c2)cc1	?	32µM*
Cc1cc(C(=O)Cn2c(Cl)nc3c2c(=O)n(C)c(=O)n3C)c(C)n1C	35%	15%
O=C(COC(=O)c1ccccc1-c1ccc(C(F)(F)F)cc1)c1cccc([N+](=O)[O-])c1	10µM*	8.9µM*
COc1ccc(NC(=O)c2c(NCc3cccs3)sc3c2CCCCC3)c(OC)c1	-6%	170%
Cc1ccc(NC(=O)Cc2nc(-c3c[nH]c(C(=O)N4CCCC4)c3)cs2)cc1	-3%	18%
COc1ccc(C(=O)Nc2ccc(S(=O)(=O)NCC3CCCO3)cc2)cc1 (configuration not stated)	?	53%
SMILES	FMDV antiviral	FMDV Renilla
Cc1cccc(NC(=O)COc2ccc3c(C)cc(=O)oc3c2)c1C	5%	-4%
O=S(Cc1ccc(Cl)cc1)Cc1ccc(F)cc1Cl (configuration not stated)	-6%	33%
Cc1ccc(NC(=O)Cc2ccc(-n3c(C)nc4cccnc43)cc2)c(Cl)c1	14µM*	10µM*
CCCCN(C)C(=O)C1CCCN(c2ncnc3onc(C)c23)C1 (configuration not stated)	?	2µM*
CCn1c(CCc2cccc(NC(=O)c3ccc(C#N)cc3)c2)nc2ccccc21	14µM*	11µM*
CCOc1ccc2c(c1)c(=O)c(S(=O)(=O)c1ccccc1)cn2CC(=O)Nc1cccc(Cl)c1	-2%	34%
CCOCN(C(=O)Cn1c(C)nc2ccccc21)c1c(C)cccc1CC	-5%	-5%
O=C(Nc1ccc2c(c1)OCCCO2)c1ccc(SCc2cscn2)cc1	-10%	?
CCc1ccc(-c2noc(CN3CCCc4c(C(=O)NC(C)C)cccc43)n2)cc1	21%	7%
CC(=O)c1c(C)[nH]c(C(=O)C(C)OC(=O)c2ccc(F)cc2Cl)c1C (configuration not stated)	20µM*	8.9µM*
Cc1ccc(-c2csc(NC(=O)c3cnc4c(cnn4C(C)C)c3)n2)cc1C	11µM*	?
COC1CC(OC2CCC3(C)C(CC[C@@H]4[C@@H]3CCC3(C)C(C5=CC(=O)OC5)C(OC(C)=O)CC43O)C2)OC(C)C1O (some centres not stated)	-83%	-76%
O=c1c2cnc(N3CCc4ccccc4C3)nc2ccn1-c1ccccc1	25µM*	?
Cc1cc(C)n(-c2ncnc3scc(-c4ccc(Cl)cc4)c23)n1	-6%	-5%
O=C(CN1CCN(c2ccc(C(F)(F)F)cn2)CC1)NC1CCCCC1	28µM*	?
CC(O)CNc1nc(-c2ccco2)c2c(c1C#N)CCCC2 (configuration not stated)	-10%	-3%
Nc1nccnc1C(=O)NCCNc1ncccc1C(F)(F)F	71%	29%
CC(C)c1ccc(C2C3=C(CC(C)(C)CC3=O)OC3=C2C(=O)CC(C)(C)C3)cc1	-3%	8%
Cc1ccsc1/C=C/C(=O)c1ccc2ccccc2c1	196%	-12%[1.06 µM]
O=C(COc1ccc2c(-c3ccc(F)cc3)noc2c1)OCc1ccccc1	2.8µM*	1%
O=C(O)CC(c1ccncc1)c1c[nH]c2ccccc12 (configuration not stated)	0%	-7%
